Assay outcomes as filed in PubChem BioAssay.
PI5P4K alpha inh: blocks human PI5P4K alpha kinase activity; PI5P4Kalpha enzyme, ADP-Glo luminescence, 60 min; hits give low values; max response, %; actives 1.2% (n = 330,000); active means max response of -50% or lower; inconclusive means between -30% and -50%; inactive means -30% or higher; further: value at the top dose of about 77 µM; on the % scale 0 is the no-effect control and ±100 the full control effect
Target sequence (P48426 whole entry, looked up): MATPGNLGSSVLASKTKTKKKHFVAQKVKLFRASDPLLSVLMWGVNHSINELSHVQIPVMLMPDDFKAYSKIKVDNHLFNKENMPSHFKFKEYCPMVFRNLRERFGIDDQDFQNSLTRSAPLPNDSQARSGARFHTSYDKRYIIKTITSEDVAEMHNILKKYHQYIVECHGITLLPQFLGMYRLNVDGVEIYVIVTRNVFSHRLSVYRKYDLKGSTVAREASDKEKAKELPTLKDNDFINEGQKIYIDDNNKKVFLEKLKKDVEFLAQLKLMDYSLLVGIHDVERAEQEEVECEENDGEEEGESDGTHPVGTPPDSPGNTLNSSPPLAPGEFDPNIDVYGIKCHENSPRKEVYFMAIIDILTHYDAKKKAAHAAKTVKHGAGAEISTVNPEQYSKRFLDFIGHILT
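Single end-point luminescence (ADP-Glo) quantified ADP from PI5P4Kalpha turnover; ATP 5 microM final, 1 h at RT, 0.1% CHAPS and 0.28 mM EGTA in HEPES pH 7.4.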
JMJD2A Tudor: blocks the human JMJD2A Tudor domain; Potency, µM (series often up to 114 µM), for the others: top-dose activity change, negative = inhibition, hits mostly inhibitors; AlphaScreen JMJD2A-Tudor / H3K4me3 peptide binding; actives 4.4% (n = 390,000); further: potency means the concentration at half of the fitted maximal effect; on the % scale 0 is the no-effect control and ±100 the full control effect; nearly all actives have a fitted effect of over 50% in size
HP1b binding inh: HP1-beta chromodomain-methylated histone interaction inhibition; P83916; AlphaScreen HP1-beta / biotin-H3K9me3 peptide binding; Potency, µM (titrated, usually from 114 µM), for the others: at the top dose activity change, negative = inhibition, actives largely listed as inhibitors; actives 0.56% (n = 390,000); further: potency means the concentration at half of the fitted maximal effect; nearly all actives have a fitted effect of over 70% in size
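Compound inhibition of the preformed complex between 50 nM HP1-beta and 50 nM biotinylated H3K9me3 peptide was read by AlphaScreen. Buffer was PBS pH 7.4 with 0.01% Tween-20. Incubations ran 30 min at room temperature, with 10 ug/mL donor/acceptor beads.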
G9a block: blocks human histone lysine methyltransferase G9a; actives 8.8% (n = 350,000); G9a H3K9 monomethylation, AlphaScreen, 2 h; Potency, µM (doses to about 102 µM), for the others: top-dose activity, negative = inhibition, usual class: inhibitors; AID 504332; Q96KQ7; further: potency means the concentration at half of the fitted maximal effect; on the % scale 0 is the no-effect control and ±100 the full control effect; nearly all actives have a fitted effect of over 75% in size
Target sequence (Q96KQ7 913-1193 limits assumed): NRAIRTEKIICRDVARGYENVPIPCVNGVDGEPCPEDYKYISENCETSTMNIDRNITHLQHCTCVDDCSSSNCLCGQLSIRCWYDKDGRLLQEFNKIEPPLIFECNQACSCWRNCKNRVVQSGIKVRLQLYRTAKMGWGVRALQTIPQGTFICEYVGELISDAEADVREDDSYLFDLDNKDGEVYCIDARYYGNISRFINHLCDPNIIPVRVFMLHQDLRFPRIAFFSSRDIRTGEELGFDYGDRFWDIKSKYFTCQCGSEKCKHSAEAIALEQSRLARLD
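Chemiluminescent proximity detection of H3K9 monomethylation, read after 10 min bead incubation in the dark. Reaction: 20 nM G9a, 500 nM biotin-H3K9 peptide, 20 uM SAM cofactor, 2 h, room temperature, following 15 min enzyme-compound preincubation.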
PLK1 PBD inh: PLK1 (human) polo-box domain binding inhibition; AID 720504; Plk1 PBD binding of FITC phosphopeptide, fluorescence polarization; actives 2.8% (n = 360,000); P53350; Potency, µM, for inactives: max response, negative = inhibition, most hits filed as inhibitors; further: potency means the concentration at half of the fitted maximal effect; series mostly up to about 57 µM; on the % scale 0 is the no-effect control and ±100 the full control effect; nearly all actives have a fitted effect of over 65% in size
BAZ2B inh: inhibitors of human BAZ2B bromodomain. Q9UIF8. AlphaScreen BAZ2B-H3K14Ac peptide displacement. Potency, µM (highest dose often 114 µM), inactives show top-dose activity change, negative = inhibition, most hits filed as inhibitors. actives 4.4% (n = 360,000); further: potency means the concentration at half of the fitted maximal effect; on the % scale 0 is the no-effect control and ±100 the full control effect; nearly all actives have a fitted effect of over 60% in size
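AlphaScreen displacement of biotin-H3(5-23)K14Ac peptide (50 nM final) from BAZ2B (50 nM final) in PBS pH 7.4, 0.01% Tween-20; complex preformed 30 min RT, then compounds (top 110 uM) 30 min RT, beads 20 min dark.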
* = called active by the depositor; ? = inconclusive; . = no result given; [ ] = dose if it differs, or a comment. This is a sample that favours compounds with a hit; in the whole collection about 12% have one here. Unless noted, the call rests on the fitted dose curve; in most records, active means well fitted curve in the direction sought with a large enough effect; inconclusive means small, poorly fitted or top-dose-only effect, or another doubt; inactive means no such curve, though single readings can be large; an effect the other way counts as inactive or inconclusive.

SMILES | PI5P4K alpha inh | JMJD2A Tudor | HP1b binding inh | G9a block | PLK1 PBD inh | BAZ2B inh
CCOCCCNCC(=O)NCC1CCCCC1 | -3 | 20µM* | ? | 20µM* | -2% | 50µM*
COc1ccc2cc(C3=CCCC3(C)C(=O)O)ccc2c1 (configuration not stated) | -7 | -11% | 19%[57 µM] | . | -3% | .
Cc1ccc(NCc2n[nH]c(=S)n2-c2ccccc2)c(C)c1 | -1 | 56µM* | 1% | 4µM* | -14% | ?
CCC(C)Nc1nc(N)c([N+](=O)[O-])c(NCc2ccccc2)n1 (configuration not stated) | 1 | 56µM* | ? | -23% | 30µM* | ?
O=C(COC(=O)CCCOc1ccc(Cl)cc1Cl)Nc1cccc(Cl)c1 | 30 | 26% | 78% | 69%[59 µM] | 0% | 19%
C=CCc1ccc(OCCCN2CCCC(C)C2)c(OC)c1 (configuration not stated) | . | 3.5µM* | -25% | 7.1µM* | -3% | 79µM*
Cn1c(C(=O)Nc2ccc3c(c2)OCO3)cc2sccc21 | -8 | ? | -18% | 32µM* | -10% | -38%
Cc1cccc(C(=O)OCC(=O)NCCNC(=O)COC(=O)c2cccc(C)c2C)c1C | -7 | -8% | 27% | 102% | 3% | 2%
CC1(C(=O)NS(=O)(=O)c2ccccc2OC(F)(F)F)CCN1C(=O)Cc1ccccc1 (configuration not stated) | 0 | . | . | . | -4% | .
O=C(C1=C(O)C(=O)N(CCN2CCOCC2)C1c1ccco1)c1cc2ccccc2o1 (configuration not stated) | 4 | -4% | 54% | 32µM* | -9% | ?
O=C(CC(=O)c1ccccn1)c1ccccc1 | 0 | 25µM* | 36% | . | -5% | .
COc1cccc(CNS(=O)(=O)c2cc(-c3cc(C)no3)ccc2C(C)C)c1 | 9 | 1% | 37% | 71µM* | -6% | -12%
CCC1=NN(C(=O)CCc2ccccc2)C(O)(C(F)(F)F)C1 (configuration not stated) | . | 6% | 38% | 25%[0.501 µM] | 2% | 1%
COC(=O)c1c(NC(C)=O)sc(C(=O)N2CCOCC2)c1C | 6 | -4% | -12% | 29% | 1% | -1%
Cc1ccc2c(c1)cc1c(=O)n(Cc3ccc(Cl)cc3)nc(C)n12 | . | -10% | 21% | 4%[59 µM] | . | -2%
Cc1csc2nc(COC(=O)c3ccc(NC(=O)C(C)Oc4ccccc4)cc3)cc(=O)n12 (configuration not stated) | . | ? | 51% | 33%[59 µM] | . | -3%
COc1ccc(C2CC=C(C(C)=O)CN2S(=O)(=O)c2ccc(Cl)cc2)cc1 (configuration not stated) | 0 | . | . | . | -2% | .
COc1ccc(C(=O)NC(=S)N2CCC(C)CC2)cc1 | 0 | -12% | 19% | 16µM* | -9% | -20%
NC(c1cccc(F)c1)c1nc(-c2ccc(Cl)cc2)cs1 (configuration not stated) | 15 | . | . | . | -10% | .
CCOc1cc(C(=O)NC(=S)Nn2cnnc2)cc(OCC)c1OCC | 12 | ? | -7% | 25µM* | ? | -30%
Nc1nc(Nc2cccc(F)c2)nc2ccccc12 | -5 | -20%[57.1 µM] | 16% | 56µM* | -9% | ?
O=C(O)C1=C(Nc2ccccc2)OCC1=O | -7 | ? | 24% | 40µM* | -7% | -1%
CCN(CCO)c1ccc(-n2c(N)c(C(=O)OC)c3nc4ccccc4nc32)cc1 | -8 | 79µM* | -6% | 35µM* | -8% | ?
O=C(NCCCN1CCCC1=O)c1ccc2c(c1)ncn2C1CCCCC1 | 0 | -3% | 36% | -9% | -2% | -2%
COc1ccccc1CNC(=O)CSc1ccc(-c2cccs2)nn1 | -2 | -23% | 5% | -13% | -7% | -36%
SMILES | PI5P4K alpha inh | JMJD2A Tudor | HP1b binding inh | G9a block | PLK1 PBD inh | BAZ2B inh
Cc1ccc(S(=O)(=O)N2CCN(C(C)CC(=O)O)CC2)cc1 (configuration not stated) | 3 | 5.6µM* | ? | 28µM* | 4% | 50µM*
Cn1cnc(S(=O)(=O)N2CCCC(C(=O)Nc3ccc(OC(F)(F)F)cc3)C2)c1 (configuration not stated) | . | -4% | 25% | 10%[59 µM] | . | -4%
CC(C)c1ccc(NC(=O)[C@H]2O[C@@H]3OC(C)(C)O[C@@H]3[C@H]3OC(C)(C)O[C@H]32)cc1 | . | -5% | 31% | 10%[59 µM] | . | -10%
CCN1C=C(Cc2ccc(OC)cc2)C2=C(C1)C(c1ccc(OC)cc1)C(C#N)=C(N)O2 (configuration not stated) | -13 | ? | -29% | ? | -10% | 45µM*
CCOC(=O)c1c(C)[nH]c(C(=O)CSc2ccc(Cl)cc2)c1C | . | -3% | 13% | 3%[59 µM] | -10% | -2%
Cc1noc(C)c1NC(=O)N(C)C[C@@H]1Oc2c(NC(=O)c3ccncc3)cccc2C(=O)N([C@H](C)CO)C[C@@H]1C | ? | 35µM* | 4% | . | -24% | .
Cc1ccccc1OCC(=O)Nc1ccc(N2CCOCC2)cc1N1CCOCC1 | -2 | -30% | 3% | 10µM* | 1% | -38%
Cc1cc(F)ccc1NC(=O)CS(=O)(=O)c1cccc2nsnc12 | . | -25% | 37% | 9%[59 µM] | . | 4%
Cc1cc(C)c(S(=O)(=O)c2ccccc2C(=O)O)c(C)c1 | 0 | -11% | 20% | ? | 0% | -1%
O=C(COC(=O)CCC(=O)c1ccc(F)cc1)Nc1ccccc1 | 1 | -9% | 26% | 22%[0.0925 µM] | -4% | 1%
O=C(c1cc(=O)[nH]c2ccccc12)N(Cc1nnc(-c2ccccc2Cl)o1)C1CC1 | -1 | -7% | 43% | 50µM* | 1% | 8%
Cc1cccc(OCC(=O)Nc2ccc3c4c(cccc24)CC3)c1C | -18 | ? | -12% | -7%[59 µM] | 27µM* | -5%
O=C(O)c1cc(-c2cccs2)nn1-c1ccc(F)cc1 | -5 | -13% | 39% | 45µM* | -4% | ?
O=C1CC(N2CCC(Cc3ccccc3)CC2)C(=O)N1CCc1ccccc1 (configuration not stated) | . | -5% | 25% | 50µM* | -9% | 0%
COc1cccc(Nc2ncnc3onc(-c4ccccc4OC)c23)c1 | -2 | -14% | 23% | . | -12% | 5%
Cc1[nH]c(=O)c(C#N)c(C)c1[N+](=O)[O-] | -7 | -3% | 51% | . | -2% | 4%
CC(C)NC(=O)COC(=O)CNC(=O)c1cc(Cl)cc([N+](=O)[O-])c1 | -16 | -21% | -6% | 14%[59 µM] | 30µM* | -4%
COc1ccc(OC)c(CN2CCN(C(=O)c3cccc(S(=O)(=O)Nc4ccc(F)cc4)c3)CC2)c1 | 3 | -26% | 7% | . | -4% | .
CCSc1nc2c(c(=O)[nH]c(=O)n2C)n1CC(O)COc1ccccc1C (configuration not stated) | . | -3% | -27% | 16µM* | 27µM* | -15%
CCOC(=O)c1c(NC(=O)COc2ccc(Br)cc2)sc(C(C)=O)c1C | . | -11% | -7% | 14µM* | . | -2%
C#CCOCCOCCOCCNc1nc(N2CCN(C(=O)Cn3cc(CCCCN)nn3)CC2)nc(N2CCN(C(=O)[C@H](C(C)C)n3cc(CCO)nn3)CC2)n1 | -4 | -17% | 33% | ? | 5% | ?
CCOc1ccc(NC(=O)C2CCCN(c3nn4cc(-c5ccc(OC)cc5)nc4s3)C2)cc1 (configuration not stated) | . | -9% | 13% | 0%[59 µM] | . | -3%
C=CC[C@H]1C=C[C@@H](C(C(=O)OC)C(=O)OC)CN1C(C)=O | ? | ? | ? | . | 24µM* | .
